Assay results from the antibiotic and cytotoxicity screens of Wong et al. (2023).
About 3,300 (8.5%) of roughly 39,000 compounds were called active. This is one part of a sample in which actives are shown more often than they occur.

Tested on: HepG2
Test: cytotoxicity call (relative viability < 0.9)
Conditions: 10 µM

| Compound | cytotoxicity call |
| --- | --- |
| COc1ccc(S(=O)(=O)N(C)C[C@H]2OCCCC[C@H](C)Oc3ccc(NC(=O)Nc4cccc5ccccc45)cc3C(=O)N([C@@H](C)CO)C[C@H]2C)cc1 | inactive |
| C[C@@H]1CN([C@H](C)CO)C(=O)c2cc(NC(=O)Nc3ccc(C(F)(F)F)cc3)ccc2O[C@@H]1CN(C)S(=O)(=O)c1ccc(F)cc1 | active |
| Cc1ccc(S(=O)(=O)N(C)C[C@@H]2Oc3c(NC(=O)Nc4cccc5ccccc45)cccc3C(=O)N([C@H](C)CO)C[C@H]2C)cc1 | inactive |
| C[C@@H]1CN([C@@H](C)CO)C(=O)c2cccc(NS(C)(=O)=O)c2O[C@H]1CN(C)Cc1ccc2c(c1)OCO2 | inactive |
| CNC(C)C1CCC(N)C(OC2C(N)CC(N)C(OC3OCC(C)(O)C(NC)C3O)C2O)O1.O=S(=O)(O)O (stereo not given) | active |
| NCC[C@H]1CC[C@@H](NC(=O)C2CCCC2)[C@@H](CO)O1 | inactive |
| C[C@H]1CN([C@@H](C)CO)S(=O)(=O)c2ccc(Br)cc2O[C@H]1CN(C)C(=O)Cc1ccncc1 | inactive |
| Cc1noc(C)c1NC(=O)Nc1ccc2c(c1)C(=O)N([C@@H](C)CO)C[C@H](C)[C@@H](CN(C)S(=O)(=O)c1ccc(Cl)cc1)OCCCC[C@H](C)O2 | inactive |
| C[C@H](CCC(=O)NCC(=O)NCCS(=O)(=O)O)[C@H]1CC[C@H]2[C@@H]3[C@H](O)C[C@@H]4C[C@H](O)CC[C@]4(C)[C@H]3C[C@H](O)[C@]12C | active |
| C[C@@H]1CCCCO[C@H](CN(C)S(C)(=O)=O)[C@@H](C)CN([C@H](C)CO)C(=O)c2cc(NC(=O)Nc3cccc4ccccc34)ccc2O1 | inactive |
| CC1OC(OC2C(O)CC(OC3C(O)CC(OC4CCC5(C)C(CCC6C5CC(O)C5(C)C(C7=CC(=O)OC7)CCC65O)C4)OC3C)OC2C)CC(O)C1O (stereo not given) | active |
| Cc1noc(C)c1S(=O)(=O)Nc1cccc2c1O[C@H](CN(C)C(=O)Nc1ccc3c(c1)OCO3)[C@H](C)CN([C@@H](C)CO)C2=O | inactive |
| CCC(=O)N1CCC(C(=O)O)CC1 | inactive |
| C[C@@H]1CN([C@@H](C)CO)C(=O)c2cccc(NS(=O)(=O)c3ccc(F)cc3)c2O[C@H]1CN(C)Cc1ccc(-c2ccccc2)cc1 | inactive |
| C[C@H]1CN([C@@H](C)CO)C(=O)Cc2cc(NS(=O)(=O)c3ccccc3)ccc2O[C@@H]1CN(C)S(=O)(=O)c1ccc(F)cc1 | inactive |
